Measurements published in PMC4336329 (PLoS ONE, 2015).
In all, about 310,000 compounds went through this assay and about 14,000 (4.5%) showed an effect of 50% or more. The effect is printed as a negative number. The full list was thinned out, with strong results kept by preference.

biological target: human ether-à-go-go-related gene (hERG) potassium channel (human, UniProt Q12809); assay: primary screen, population patch clamp on CHO cells stably expressing hERG; higher = less effect of the substance
Sequence (Q12809 whole entry, looked up): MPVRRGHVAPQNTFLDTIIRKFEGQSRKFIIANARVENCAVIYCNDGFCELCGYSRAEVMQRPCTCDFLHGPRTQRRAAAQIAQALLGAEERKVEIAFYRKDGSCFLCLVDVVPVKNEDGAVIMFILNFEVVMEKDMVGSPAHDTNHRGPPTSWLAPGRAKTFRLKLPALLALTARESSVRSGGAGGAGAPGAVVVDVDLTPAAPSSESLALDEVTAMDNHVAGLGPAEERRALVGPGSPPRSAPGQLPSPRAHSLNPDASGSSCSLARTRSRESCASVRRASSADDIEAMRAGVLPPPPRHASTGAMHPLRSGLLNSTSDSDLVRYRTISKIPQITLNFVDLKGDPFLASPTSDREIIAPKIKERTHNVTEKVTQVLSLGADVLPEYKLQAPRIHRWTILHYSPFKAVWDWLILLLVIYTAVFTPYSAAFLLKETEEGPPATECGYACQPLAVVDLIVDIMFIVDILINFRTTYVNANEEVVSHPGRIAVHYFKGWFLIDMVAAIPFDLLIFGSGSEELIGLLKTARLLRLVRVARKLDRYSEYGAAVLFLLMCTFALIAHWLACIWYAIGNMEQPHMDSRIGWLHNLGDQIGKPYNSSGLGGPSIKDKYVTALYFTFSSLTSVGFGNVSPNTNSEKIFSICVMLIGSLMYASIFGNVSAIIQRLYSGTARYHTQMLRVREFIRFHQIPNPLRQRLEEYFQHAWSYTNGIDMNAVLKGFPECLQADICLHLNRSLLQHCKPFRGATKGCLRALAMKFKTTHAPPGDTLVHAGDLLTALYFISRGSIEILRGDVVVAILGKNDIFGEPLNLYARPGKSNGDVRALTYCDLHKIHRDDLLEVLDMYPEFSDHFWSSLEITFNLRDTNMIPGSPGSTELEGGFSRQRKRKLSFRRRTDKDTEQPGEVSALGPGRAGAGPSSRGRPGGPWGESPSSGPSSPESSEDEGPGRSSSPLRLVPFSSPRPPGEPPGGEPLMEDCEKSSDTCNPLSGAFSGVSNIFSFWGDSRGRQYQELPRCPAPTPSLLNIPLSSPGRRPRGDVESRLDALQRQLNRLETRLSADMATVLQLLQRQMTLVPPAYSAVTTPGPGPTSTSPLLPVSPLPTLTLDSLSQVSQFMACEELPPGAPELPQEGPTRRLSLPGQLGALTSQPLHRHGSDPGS
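Note: peak tail current of the secondary pulse compared with the same well before compound.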

Compound | hERG current change (%, negative = inhibition) at 10uM
Cl.OC(COc1ccc(Cl)cc1)CN1CCN(c2ccccc2)CC1 (centres unmarked) | -29.7%
CN(C)CCNC(=O)CNC(=S)N(CCCN1CCOCC1)Cc1cccs1 | 12.1%
O=S(=O)(c1cccs1)N1CCN(c2ccccc2Cl)CC1 | 9.51%
CC1CCCN(C(=O)Nc2cccc(NC(=O)N3CCCC(C)C3C)c2)C1C (centres unmarked) | 0.168%
CCN(CC)CCCNC(=O)Cn1nc(-c2ccccc2)ccc1=O | -24.4%
COc1ccc(/C=C/C(=O)NC(C)(C)C)cc1S(=O)(=O)N1CCOCC1 | -15.2%
Cc1cccc(CN2CCN(CC(=O)NCCCN3CCCC3=O)C2=O)c1 | 7%
CCN(CC)S(=O)(=O)c1ccc(N2CCOCC2)c(NC(=O)c2ccccc2F)c1 | -15.8%
CC(CCc1ccccc1)NC(C)C(O)c1ccc(O)cc1.Cl (centres unmarked) | -65.3%
C=CCN1C(=O)c2ccc(C(=O)N3CCN(S(=O)(=O)c4ccccc4Br)CC3)cc2C1=O | -41.2%
CC1(C)O[C@@H]2C[C@H]3[C@@H]4CCC5=CC(=O)C=C[C@]5(C)[C@@]4(F)[C@@H](O)C[C@]3(C)[C@]2(C(=O)CO)O1 | 13.7%
COC(=O)c1[nH]c2cc(OC)ccc2c1NC(=O)c1c(F)cccc1F | 2.79%
COc1cc(OC)c(OC)cc1CN1CCN(S(=O)(=O)c2ccc(F)cc2)CC1.O=C(O)C(=O)O | -7.69%
NNC(=O)c1cncn1-c1ccc(F)cc1 | 23.7%
Cc1ccc(C(=O)NNC(=O)c2ccc(-n3cncn3)c([N+](=O)[O-])c2)cc1 | 12.2%
C/C(=N\NC(=S)NC(C)C)c1ccc(C(C)(C)C)cc1 | 11.1%
O=S(Cc1cc(Oc2ccccc2)nc(-c2ccccc2)n1)c1ccccc1 (centres unmarked) | -7.69%
CCNC(=O)CSc1nnc(-c2ccccc2)n1-c1ccc(OCC)cc1 | -62.8%
COc1cc(/C=C2\C(=N)N3N=C(S(C)(=O)=O)SC3=NC2=O)ccc1OS(=O)(=O)c1ccc(C)cc1 | 6.9%
CSc1ccccc1NC(=O)COc1ccc(Cl)cc1Cl | -0.82%
O=C(Cc1ccccc1F)NC1CCCN(Cc2ccc(Cl)cc2)C1 (centres unmarked) | -33.7%
Cc1cc(C)cc(C(=O)NC(CC(N)=O)c2ccc(NCC3CC3)c([N+](=O)[O-])c2)c1 (centres unmarked) | -30.4%

Compound | hERG current change (%, negative = inhibition) at 10uM
Cc1cc(N2CCN(c3ccccc3)CC2)nc(-c2ccccc2O)n1 | 6.15%
CC(=O)Nc1ccc(S(=O)(=O)N2CCCC2)cc1 | 12.1%
O=C(NCc1ccncc1)c1cccc(F)c1 | 0.361%
COC(=O)c1ccccc1NC(=O)NC1CCN(Cc2ccccc2)CC1 | -31.1%
CCc1cccc(C)c1NC(=S)N(CCCN1CCN(C)CC1)Cc1cccs1 | -30.9%
CC1CCN(CCCNC(=O)c2cc3c(s2)-c2ccccc2OC3)CC1 | -74.6%
C[C@@H](C(=O)NC1CCN(Cc2ccccc2)CC1)N1C(=O)N2CCc3c([nH]c4ccccc34)[C@@]2(C)C1=O | -77.8%
CCc1cc(=O)oc2cc(OCC(=O)N3C[C@H]4C[C@@H](C3)c3cccc(=O)n3C4)c(Cl)cc12 | -3.61%
Cc1ccc(C(=O)C(C)OC(=O)Cn2cnc3c2c(=O)n(C)c(=O)n3C)cc1 (centres unmarked) | -0.153%
O=C(Cc1ccccc1)Nc1cc([N+](=O)[O-])ccc1N1CCOCC1 | -36.2%
CCC(=NCCCN(CC)CC)c1c(O)n(C2CCCCC2)c(=O)[nH]c1=O | -52.9%
CCOC(=O)NC1(C(F)(F)F)N=C(c2ccccc2)NC1=O (centres unmarked) | 4.77%
Cc1ccc(S(=O)(=O)N(C)CC(=O)Nc2ccccc2)cc1 | -20%
c1cc2c(cc1C1CCCCC1)c1c3n2CCN=C3CCC1 | -33.9%
O=C(c1ccco1)N1CCN(c2ncnc3c2[nH]c2ccc(Cl)cc23)CC1 | -65.2%
COC(=O)C1CCN(CCCOc2ccc(CN3CCN(c4ccc([N+](=O)[O-])cc4)CC3)cc2)CC1 | -74.3%
CC(C)(C)c1cc(NC(=O)COC(=O)c2ccc(O)cc2O)n(-c2ccccc2)n1 | -79.3%
O=C(NCC(c1cccnc1)N1CCN(c2ccc(F)cc2)CC1)c1cccc(Cl)c1 (centres unmarked) | -66.2%
COCCCNC(=S)NCCNc1nc2cc(C)c(C)cc2cc1C#N | -2.23%
Cc1c(C(=O)NCC(c2ccco2)N2CCCC2)oc2ccc(Cl)cc12 (centres unmarked) | -42.1%
COc1cc2c(cc1OC)C(C)N(C(=O)/C=C/c1cc(OC)c(OC)c(OC)c1)CC2 (centres unmarked) | 7.57%
CCN(CC)CCSc1nnc2c3ccccc3n(Cc3ccccc3)c2n1 | -75.4%
